Drawing on PubChem BioAssay (Tox21), this text covers outcome and Potency for 32 compounds.

Assay [1] can be described thus: qHTS assay to identify small molecule agonists of the NFkB signaling pathway (AID 1159509; active means well fitted curve in the direction sought with a large enough effect in the signal ratio in the repeat runs, not every such curve was filed as active; the % refers to the signal ratio; further: series mostly up to about 61 µM). The method, boiled down: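 After overnight attachment, reporter cells received test compounds, DMSO or positive controls and were incubated 5 hr at 37 C. FRET substrate was then added for 1.5 hr at room temperature before dual-emission fluorescence reading.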
(In general: qHTS replaces the single test concentration by a dilution series.)

The nature of assay [2]: qHTS assay to identify small molecule agonists of the NFkB signaling pathway - cell viability counter screen (AID 1159515). Further: nearly all actives have a fitted effect of over 55% in size. Further: potency means the concentration at half of the fitted maximal effect. The method, boiled down:
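Viability in NFkB-bla ME-180 cells was measured by CellTiter-Glo luminescence, 30 min room temperature, in wells already treated 5 hr with compounds and read for reporter FRET.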

Assay [3] in a line: qHTS assay to identify small molecule agonists of the endoplasmic reticulum stress response signaling pathway - cell viability counter screen (AID 1159517). Further: nearly all actives have a fitted effect of over 50% in size. Further: potency means the concentration at half of the fitted maximal effect. The gist of the method:
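Cells, HeLa ESRE-bla; density, 1,500/well; dosing, 5 hr at 37 C, 5% CO2; readout, CellTiter-Glo luminescence after 30 min RT.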

Assay [4] has as its target Nuclear receptor ROR-gamma (Homo sapiens) (UniProt P51449). In words: qHTS assay to identify small molecule antagonists of the retinoid-related orphan receptor gamma (ROR-gamma) signaling pathway (AID 1159521; active means well fitted curve in the direction sought with a large enough effect in the repeat runs; an effect the other way counts as inactive or inconclusive; further: nearly all actives have a fitted effect of over 50% in size; further: potency means the concentration at half of the fitted maximal effect). The gist of the method: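 Screening format: cell-based luciferase reporter in CHO cells with doxycycline-inducible RORγ. Compound pre-exposure lasts 2 h, doxycycline is 1 uM final, induction runs 16 h at 37 C, and ONE-Glo luminescence is read.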

A short description of assay [5]: qHTS assay to identify small molecule agonists of the AP-1 signaling pathway - cell viability counter screen (AID 1159525). Further: nearly all actives have a fitted effect of over 55% in size. The method, boiled down: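 Luminescent ATP readout (Cell Titer Glo, 30 min RT), normalised to DMSO and tetra n-octyl ammonium bromide controls. Cells were ME-180 AP-1-bla in 0.5% dialyzed FBS Opti-MEM, with a 5 h, 37 °C compound exposure.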

The nature of assay [6]: qHTS assay to identify small molecule agonists of the vitamin D receptor (VDR) signaling pathway - cell viability counter screen (AID 743224; active means well fitted curve in the direction sought with a large enough effect in the repeat runs; an effect the other way counts as inactive or inconclusive; further: nearly all actives have a fitted effect of over 50% in size; further: potency means the concentration at half of the fitted maximal effect). The gist of the method: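 VDR-bla cell line, quantitative HTS format; 16 h compound incubation (37C, 5% CO2); ATP-based CellTiter-Glo luminescence measured in the reporter assay wells.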
A short description of assay [7]: qHTS assay to identify small molecule antagonists of the vitamin D receptor (VDR) signaling pathway - cell viability counter screen (AID 743225; active means well fitted curve in the direction sought with a large enough effect in the repeat runs; an effect the other way counts as inactive or inconclusive; further: nearly all actives have a fitted effect of over 50% in size; further: potency means the concentration at half of the fitted maximal effect). The gist of the method: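 In this counter screen, VDR-bla HEK 293T cells receive test compound plus 3 nM final calcitriol for 16 h at 37C. Room-temperature steps of 2 h with the beta-lactamase substrate, then 30 min with CellTiter-Glo, precede the luminescence read.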

Assay [8] can be described thus: qHTS assay to identify small molecule antagonists of the retinoid-related orphan receptor gamma (ROR-gamma) signaling pathway - cell viability counter screen (AID 1159520; active means well fitted curve in the direction sought with a large enough effect in the repeat runs; an effect the other way counts as inactive or inconclusive; further: nearly all actives have a fitted effect of over 50% in size; further: potency means the concentration at half of the fitted maximal effect). The method, boiled down:
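Cytotoxicity was read from cellular ATP (CellTiter-Glo luminescence) after 16 hr at 37 C with 1 uM doxycycline induction. The inducer was added 2 hr after compound transfer to Tet-on ROR gamma CHO cells.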

Assay [9] is described as follows: qHTS assay to identify small molecule agonists of the AP-1 signaling pathway (AID 1159526).
Assay [10] in a line: qHTS assay to identify small molecule agonists of the endoplasmic reticulum stress response signaling pathway (AID 1159516; active means well fitted activation curve with a large enough effect in the signal ratio in the repeat runs, not every such curve was filed as active; the % refers to the signal ratio). The method, boiled down:
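ER stress element reporter (bla) in HeLa. 1,500 cells/well, overnight attachment; 5 hr compound; 2 hr RT substrate; dual-emission fluorescence.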

The structures appear in SMILES notation. “And” between values parts separate entries of the source, which are not always exact repeats. Identical values can stand only once. Inconclusive results are not listed. More than one record can exist for a structure, and the calls need not agree. The source made the active and inactive calls. Unless noted, the call rests on the fitted dose curve.

For `O=C1NCN(c2ccccc2)C12CCN(CCCOc1ccc(F)cc1)CC2`, in assay [1], the compound was called inactive. In addition, the Potency entry in [2], in assay [3] and in assay [5] was “inactive” in each case. For the same compound, the Potency in assay [4] is 23.7 µM (active).
Regarding `Cc1ccccc1CCl`, the Potency entry in [6], in assay [7], in assay [2], in assay [3], in assay [8] and in assay [4] was “inactive” each time. The call in [1] and in [9] was inactive.
`C=CC(=O)OC`: the Potency result in assay [6], in assay [2], in assay [3] and in assay [8] was “inactive” throughout. In addition, the call in assay [1] and in assay [9] was inactive.
In the case of `O=C1c2ccccc2C(=O)C1C(=O)C(c1ccccc1)c1ccccc1`, the Potency result in assay [7], in [2], in assay [8] and in [5] was “inactive” in each case. For the same compound, the outcome in assay [1] and in assay [9] was inactive.
As for `O=[N+]([O-])c1ccc(F)c([N+](=O)[O-])c1`, the Potency result in [6], in [7] and in assay [2] was “inactive” in each case. Also, the result in assay [1] and in assay [9] was inactive. Also, the Potency was 17.5 µM (active) in assay [3] and 38.9 µM (active) in assay [8].
In the case of `c1ccc(CN2CCNCC2)cc1`, the Potency result in [6], in assay [7], in assay [2], in assay [3], in assay [8] and in assay [5] was “inactive” each time. The call in assay [1] and in assay [9] was inactive.
For `CCCCCCCCCC(=O)O[C@H]1CC[C@H]2[C@@H]3CCC4=CC(=O)CC[C@@H]4[C@H]3CC[C@]12C`, the Potency entry in assay [7], in [2], in assay [3], in [4] and in [5] was “inactive” throughout. Also, the compound was classed as inactive in assay [1] and in assay [9].
Turning to `CC(=O)NC1CCSC1=O` (centres undefined), the Potency result in assay [6], in assay [7], in [3], in [8], in [4] and in [5] was “inactive” throughout. In addition, the call in assay [1], in assay [10] and in assay [9] was inactive.
In the case of `C/C(=C\c1ccccc1)[N+](=O)[O-]`, the Potency in [6] is 24.5 µM (active); in [2], 54.9 µM (active); in assay [8], 27.3 µM (active); in assay [4], 19.3 µM (active). For the same compound, the result in assay [1] was inactive. The Potency entry in assay [5] was “inactive”.
With `CC(C)(OO)c1ccccc1`, the Potency was 54.9 µM (active) in assay [6] and 43.6 µM (active) in assay [3]. Moreover, the call in assay [1] and in assay [9] was inactive. Also, the Potency entry in [2] and in assay [5] was “inactive” in each case.
Consider `O=C1C(=O)c2cccc3cccc1c23`, for which, in assay [1], the compound was classed as inactive. The Potency result in assay [2], in assay [3] and in [5] was “inactive” each time.
Take `Clc1cccc2ccccc12`: the Potency result in assay [6], in assay [7], in [3], in assay [8], in assay [4] and in assay [5] was “inactive” throughout. Also, the compound was called inactive in assay [1], in assay [10] and in [9].
In the case of `CC(=O)C(C)(C)C`, the Potency entry in [6], in assay [7], in assay [2], in assay [8] and in assay [5] was “inactive” each time. The compound was called inactive in assay [1] and in assay [9].
As for `S=C=NCc1ccccc1`, the Potency result in assay [7], in assay [2], in assay [4] and in [5] was “inactive” each time. Further, the outcome in assay [1] was inactive.
As for `C(=NC1CCCCC1)=NC1CCCCC1`, the Potency result in assay [6] was “inactive and 24.5 µM (active)”. Also, the Potency result in assay [7], in assay [2], in assay [3], in assay [4] and in assay [5] was “inactive” in each case. Further, the outcome in [1] and in assay [9] was inactive.
As for `COC(N)=O`, the Potency result in assay [6], in [7], in [2], in assay [3], in assay [4] and in [5] was “inactive” in each case. Moreover, the call in [1] and in assay [9] was inactive.
Consider `Cn1cc[n+](C)c1` (tested in a mixture with another compound), for which the Potency entry in assay [6], in assay [3], in assay [8], in assay [4] and in assay [5] was “inactive” each time. Moreover, the outcome in assay [1], in assay [10] and in assay [9] was inactive.
For `CC(c1ccc(O)cc1)(c1ccc(O)cc1)c1ccc(O)cc1`, the call in [1] and in assay [10] was inactive. For the same compound, the Potency result in [3] and in assay [8] was “inactive” throughout.
Take `C=C(C#N)CCC#N`: the Potency result in assay [6], in assay [3], in [4] and in assay [5] was “inactive” throughout. For the same compound, the compound was called inactive in [1], in assay [10] and in assay [9].
Turning to `CC1C(=O)C[C@]2(C(C)C)C[C@H]12` (some centres undefined), the Potency result in assay [6], in assay [7], in assay [3], in assay [4] and in assay [5] was “inactive” each time. Moreover, the result in assay [1], in assay [10] and in assay [9] was inactive.
As for `O=C(OC1CCCCC1)c1ccccc1C(=O)OC1CCCCC1`, the results for the Potency in [6] and in assay [7] were 46 µM (active) and 32.6 µM (active), respectively. Moreover, the outcome in [1], in [10] and in assay [9] was inactive. The Potency result in assay [3], in assay [8] and in assay [5] was “inactive” throughout.
For `C=CC(=O)OCCCCO`, the Potency result in assay [6], in [7], in assay [3], in assay [8] and in assay [5] was “inactive” in each case. In addition, the compound was classed as inactive in assay [1] and in assay [10].
In the case of `CC1(C)CCC(Cc2ccc(Cl)cc2)C1(O)Cn1cncn1` (centres undefined), the Potency result in assay [6] and in assay [3] was “inactive” in each case. Further, the result in assay [1] and in assay [10] was inactive. In addition, in assay [4], the Potency is 54.5 µM (active).
For the compound `CCOP(O)OCC`, the Potency entry in assay [6], in assay [7], in assay [3], in [8] and in assay [5] was “inactive” each time. Also, the outcome in assay [1], in assay [10] and in assay [9] was inactive.
As to `C/C=C/C=O`, the Potency entry in assay [6], in assay [7], in assay [8], in [4] and in assay [5] was “inactive” throughout. In addition, the outcome in assay [1], in [10] and in [9] was inactive.
With `Cc1ccc2ccccc2c1`, the Potency result in assay [6] and in assay [3] was “inactive” throughout. For the same compound, the result in [1], in assay [10] and in [9] was inactive.
As for `NNC(=O)c1cccnc1`, the Potency entry in assay [6], in [3], in assay [4] and in assay [5] was “inactive” each time. For the same compound, the call in assay [1], in assay [10] and in assay [9] was inactive.
With `Clc1ccc(C(OCCN2CCCCC2)c2ccccc2)cc1` (centres undefined), the Potency entry in [7], in assay [3], in assay [8] and in assay [5] was “inactive” each time. For the same compound, the compound was classed as inactive in [1] and in assay [10].
On to `N#CCC#N`, for which the Potency entry in [6], in assay [7], in assay [3] and in assay [5] was “inactive” throughout. In addition, the compound was called inactive in [1] and in assay [10]. Moreover, the Potency in [4] is 27.3 µM (active).
Consider `C=CC(=O)OCC(C)O` (centres undefined), for which the Potency entry in [6], in assay [3], in assay [8] and in [4] was “inactive” throughout. Further, the result in [1], in [10] and in assay [9] was inactive.
Regarding `c1ccoc1`, the Potency entry in [6], in assay [7], in assay [3], in [8], in assay [4] and in assay [5] was “inactive” in each case. Besides, the compound was called inactive in assay [1], in [10] and in assay [9].
`Cn1sc(Cl)cc1=O`: the Potency result in assay [6], in assay [7] and in assay [3] was “inactive” each time. The compound was called inactive in assay [1] and in assay [10]. The Potency in assay [8] was 61.1 µM (active).
